# Reference: PubChem BioAssay
# The source made the active and inactive calls. Unless noted, the rule behind the calls is not given here.
# Legend:
# [1] = HepG2 liver cancer cell viability effects, profiling panel, resazurin fluorescence, 24 h, PK04 Diversity Set (AID 1172); details: higher = more signal
# [2] = basal S. cerevisiae growth modulation, no modifier, primary screen, OD600, strain BY4716, 24 h, basal condition (AID 1173); details: OD600, 24 h, higher = more signal, called active from +8 up or from −8 down
# [3] = MM1S myeloma cell viability, profiling panel, resazurin fluorescence, basal, 24 h, PK04 Diversity Set (AID 1174); details: higher = more signal, called active from +8 up or from −8 down;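 note: MM1S multiple myeloma cell line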
# [4] = target: Dihydroorotate dehydrogenase (quinone), mitochondrial (Plasmodium falciparum (isolate 3D7)) (UniProt Q08210); assay: PfDHODH enzyme inhibitors, primary screen, biochemical, C-terminal His tag, absorbance 600 nm (AID 1175); details: DCIP absorbance 600 nm, higher = more signal, called active from +8 up or from −8 down;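 note: recombinant parasite enzyme with a five histidine tag at its C terminus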
# [5] = P. aeruginosa biofilm formation inhibitors, primary screen, strain PAO1, LB-PBS medium, absorbance 600 nm (AID 1176); details: P. aeruginosa PAO1 growth/biofilm, A600, 12 h; higher = more signal
# [6] = S. cerevisiae RM11-1a growth modifiers, primary screen, strain RM11-1a, OD600, basal, 24 h (AID 1177); details: OD600, 24 h, higher = more signal, called active from +8 up or from −8 down;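 note: cultures grown under basal conditions with no added stressor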
# [7] = E. coli acrAB mutant growth effects, primary screen, E. coli filamentation inducers, strain DRC39, OD650, 24 h (AID 1178); details: higher = more signal, called active from +8 up or from −8 down;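 note: growth measured as culture turbidity by optical density at 650 nm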
# [8] = E. coli acrAB mutant growth effects, primary screen, E. coli filamentation inducers, strain DRC39, OD650, 48 h (AID 1179);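 note: screen aims at cell division blockers that make cells filament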; details: E. coli DRC39 delta-acrAB growth, higher = more signal, called active from +8 up or from −8 down
# [9] = RPMI8226 myeloma cell viability, profiling panel, resazurin fluorescence, basal, 24 h, PK04 Diversity Set (AID 1180); details: higher = more signal;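 note: RPMI8826 multiple myeloma cell line at 5000 cells per well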
# [10] = target: E3 ubiquitin-protein ligase XIAP (Homo sapiens) (UniProt P98170); assay: XIAP binders, primary screen, biophysical, small-molecule microarray, fluorescence 635 nm (AID 1181); details: small-molecule microarray binding, higher = more signal;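 note: score merges 667 nm emission and signal to noise over triplicate slides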
# [11] = tested on: XIP peptide (Xip251-270) binding; assay: small-molecule binders of XIP peptide, primary screen, biochemical, small-molecule microarray, fluorescence 635/667 nm, 0.1 µg/mL protein (AID 1182); details: fluorescent protein binding, 635 nm, higher = more signal, called active from +8 up or from −8 down
# XIP peptide (Xip251-270) = assay: small-molecule binders of XIP peptide, primary screen, biochemical, small-molecule microarray, fluorescence 635/667 nm, 0.5 µg/mL protein (AID 1183); details: small-molecule microarray binding, fluorescence 635 nm; higher = more signal
# [12] = Plasmodium falciparum growth inhibition, primary screen, strain 3D7, DAPI fluorescence, 100 nL (AID 1184);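 note: parasites grown inside human red blood cells in medium with human serum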; details: P. falciparum 3D7 growth, 3 d, higher = more signal
# [13] = target: Homeobox protein Hox-A13 (Mus musculus) (UniProt Q62424); assay: inhibitors of HoxA13-DNA binding, primary screen, biochemical, fluorescence polarization, labeled oligonucleotide (AID 1185); details: 15 min, higher = more signal, called active from +8 up or from −8 down
# [14] = inhibitors of hydroxyurea-induced Chk1 phosphorylation, primary screen, imaging, HeLa, phospho-Chk1 antibody, percent positive cells (AID 1186); details: hydroxyurea-induced phospho-Chk1 immunofluorescence imaging, higher = more signal
# [15] = inhibitors of hydroxyurea-induced Chk1 phosphorylation, primary screen, imaging, HeLa, phospho-Chk1 nuclear intensity (AID 1187); details: hydroxyurea-induced phospho-Chk1 immunofluorescence imaging, higher = more signal
# E3 ubiquitin-protein ligase XIAP (Homo sapiens), sequence (P98170 whole entry, looked up): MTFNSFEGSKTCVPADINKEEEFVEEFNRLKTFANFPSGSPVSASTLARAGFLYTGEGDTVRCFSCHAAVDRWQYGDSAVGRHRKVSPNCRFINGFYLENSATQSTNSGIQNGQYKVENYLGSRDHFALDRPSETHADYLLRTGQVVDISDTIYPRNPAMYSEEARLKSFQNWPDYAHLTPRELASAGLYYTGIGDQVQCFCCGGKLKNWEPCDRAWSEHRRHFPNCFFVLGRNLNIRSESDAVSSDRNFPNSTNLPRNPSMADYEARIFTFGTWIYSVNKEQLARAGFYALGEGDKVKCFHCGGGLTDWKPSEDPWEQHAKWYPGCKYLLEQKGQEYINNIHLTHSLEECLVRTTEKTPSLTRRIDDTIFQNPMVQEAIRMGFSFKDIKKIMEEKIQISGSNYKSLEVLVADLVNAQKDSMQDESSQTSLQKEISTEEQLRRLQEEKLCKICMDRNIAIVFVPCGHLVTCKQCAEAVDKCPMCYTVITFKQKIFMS
# Homeobox protein Hox-A13 (Mus musculus), sequence (Q62424 whole entry, looked up): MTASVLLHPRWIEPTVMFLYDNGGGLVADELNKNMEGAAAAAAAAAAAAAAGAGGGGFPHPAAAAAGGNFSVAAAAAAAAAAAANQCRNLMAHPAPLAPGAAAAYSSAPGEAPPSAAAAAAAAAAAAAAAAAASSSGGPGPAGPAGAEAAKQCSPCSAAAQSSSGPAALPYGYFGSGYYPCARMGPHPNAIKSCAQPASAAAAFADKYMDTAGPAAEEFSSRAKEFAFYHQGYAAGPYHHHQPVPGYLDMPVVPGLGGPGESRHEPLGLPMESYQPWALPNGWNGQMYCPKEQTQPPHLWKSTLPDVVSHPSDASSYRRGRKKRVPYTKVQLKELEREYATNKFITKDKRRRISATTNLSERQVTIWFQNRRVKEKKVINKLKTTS
# Dihydroorotate dehydrogenase (quinone), mitochondrial (Plasmodium falciparum (isolate 3D7)), sequence (Q08210 whole entry, looked up): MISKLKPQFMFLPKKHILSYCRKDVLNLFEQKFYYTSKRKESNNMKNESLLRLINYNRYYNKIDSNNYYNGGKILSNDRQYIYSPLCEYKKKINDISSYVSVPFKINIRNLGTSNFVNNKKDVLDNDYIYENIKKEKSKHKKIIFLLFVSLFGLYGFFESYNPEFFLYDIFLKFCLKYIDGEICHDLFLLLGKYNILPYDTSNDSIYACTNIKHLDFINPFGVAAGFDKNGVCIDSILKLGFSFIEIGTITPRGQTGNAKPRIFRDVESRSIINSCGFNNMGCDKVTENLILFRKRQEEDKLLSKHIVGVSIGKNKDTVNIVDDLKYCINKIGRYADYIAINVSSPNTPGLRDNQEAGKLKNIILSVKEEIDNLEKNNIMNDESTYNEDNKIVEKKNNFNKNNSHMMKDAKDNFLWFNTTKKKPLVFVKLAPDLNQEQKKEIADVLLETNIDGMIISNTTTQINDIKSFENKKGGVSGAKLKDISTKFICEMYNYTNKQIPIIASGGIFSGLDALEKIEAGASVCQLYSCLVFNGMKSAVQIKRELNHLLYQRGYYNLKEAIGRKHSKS
smiles,measurement,setting,value
COCCOC(=O)N1C(=O)[C@@]2(c3cc(C#CCCO)ccc31)[C@H](c1ccc(O)cc1)N1[C@H](c3ccccc3)[C@H](c3ccccc3)OC(=O)[C@H]1[C@@H]2C(=O)N1CCc2cc(OC)c(OC)cc2C1,z-score,[1],0.458
same,z-score,[2],0.537 (inactive)
same,z-score,[3],0.202 (inactive)
same,composite z-score,[4],-1.1 (inactive)
same,z-score,[5],0.318 (inactive)
same,z-score,[6],1.26 (inactive)
same,z-score,[7],0.886 (inactive)
same,z-score,[8],0.821 (inactive)
same,z-score,[9],1.26
same,composite z-score,[10],-0.0272
same,composite z-score,[11],0.0404 (inactive)
same,composite z-score,XIP peptide (Xip251-270),0.786
same,z-score,[12],-0.0976
same,z-score,[13],-1.97 (inactive)
same,z-score,[14],-0.0202 (inactive)
same,z-score,[15],0.0613 (inactive)
COCCOC(=O)N1C(=O)[C@@]2(c3cc(C#CC4(O)CCCCCC4)ccc31)[C@H](c1ccc(OCCO)cc1)N1[C@H](c3ccccc3)[C@H](c3ccccc3)OC(=O)[C@H]1[C@@H]2C(N)=O,z-score,[1],-0.776
same,z-score,[2],0.581 (inactive)
same,z-score,[3],-3.25 (inactive)
same,composite z-score,[4],-0.259 (inactive)
same,z-score,[5],1.84 (inactive)
same,z-score,[6],1.89 (inactive)
same,z-score,[7],-0.236 (inactive)
same,z-score,[8],-0.635 (inactive)
same,z-score,[9],-3.62
same,composite z-score,[10],-0.142
same,composite z-score,[11],0.539 (inactive)
same,composite z-score,XIP peptide (Xip251-270),0.849
same,z-score,[12],-2.02
same,z-score,[13],-1.87 (inactive)
same,z-score,[14],-0.0641 (inactive)
same,z-score,[15],-0.215 (inactive)
COC(=O)[C@@H]1N=C(c2ccc(OCCCO)cc2)O[C@@H]1c1ccccc1CN=[N+]=[N-],z-score,[1],1.25
same,z-score,[2],-1.46 (inactive)
same,z-score,[3],0.55 (inactive)
same,composite z-score,[4],-0.487 (inactive)
same,z-score,[5],-0.636 (inactive)
same,z-score,[6],0.657 (inactive)
same,z-score,[7],0.0547 (inactive)
same,z-score,[8],0.396 (inactive)
same,z-score,[9],0.11
same,composite z-score,[10],0.279
same,composite z-score,[11],0.0222 (inactive)
same,composite z-score,XIP peptide (Xip251-270),0.362
same,z-score,[12],-0.776
same,z-score,[13],-2.74 (inactive)
same,z-score,[14],-0.196 (inactive)
same,z-score,[15],-0.0701 (inactive)
CCCCC(=C=CC[C@H](O)c1ccc(OCCO)cc1)C[C@H](O)c1ccccn1,z-score,[1],0.325
same,z-score,[2],-0.265 (inactive)
same,z-score,[3],0.747 (inactive)
same,composite z-score,[4],-2.06 (inactive)
same,z-score,[5],-0.247 (inactive)
same,z-score,[6],0.387 (inactive)
same,z-score,[7],1.45 (inactive)
same,z-score,[8],0.949 (inactive)
same,z-score,[9],1.76
same,composite z-score,[10],-0.142
same,composite z-score,[11],0.575 (inactive)
same,composite z-score,XIP peptide (Xip251-270),0.645
same,z-score,[12],-0.593
same,z-score,[13],-5.18 (inactive)
same,z-score,[14],0.203 (inactive)
same,z-score,[15],0.451 (inactive)
COCCOC(=O)N1C(=O)[C@@]2(c3cc(C#CC4=CCCCC4)ccc31)[C@H](c1ccc(OCCO)cc1)N1[C@H](c3ccccc3)[C@H](c3ccccc3)OC(=O)[C@H]1[C@@H]2C(=O)N1CCCCCCC1,z-score,[1],-0.748
same,z-score,[2],-0.747 (inactive)
same,z-score,[3],-0.168 (inactive)
same,composite z-score,[4],-0.859 (inactive)
same,z-score,[5],3.23 (inactive)
same,z-score,[6],-0.766 (inactive)
same,z-score,[7],-0.363 (inactive)
same,z-score,[8],0.817 (inactive)
same,z-score,[9],-0.435
same,composite z-score,[10],0.248
same,composite z-score,[11],1.32 (inactive)
same,composite z-score,XIP peptide (Xip251-270),0.822
same,z-score,[12],-2.06
same,z-score,[13],-15.2 (active)
same,z-score,[14],-0.002 (inactive)
same,z-score,[15],0.437 (inactive)
CC(C)CNC(=O)[C@@H]1c2ccccc2C(=O)N(C(C)C)[C@H]1c1ccc(CO)cc1,z-score,[1],0.0161
same,z-score,[2],0.294 (inactive)
same,z-score,[3],0.334 (inactive)
same,composite z-score,[4],-1.57 (inactive)
same,z-score,[5],0.348 (inactive)
same,z-score,[6],-1.19 (inactive)
same,z-score,[7],0.855 (inactive)
same,z-score,[8],1.76 (inactive)
same,z-score,[9],0.609
same,composite z-score,[10],-0.0434
same,composite z-score,[11],-0.885 (inactive)
same,composite z-score,XIP peptide (Xip251-270),0.93
same,z-score,[12],0.643
same,z-score,[13],-0.0386 (inactive)
same,z-score,[14],-0.586 (inactive)
same,z-score,[15],-0.784 (inactive)
N#Cc1ccc(C(O)C2C=CC3C(=O)NC(=O)C3N2Nc2ccccn2)cc1 (stereo not drawn),z-score,[1],-1.62
same,z-score,[2],-0.055 (inactive)
same,z-score,[3],-0.601 (inactive)
same,composite z-score,[4],-0.127 (inactive)
same,z-score,[5],0.791 (inactive)
same,z-score,[6],-1.57 (inactive)
same,z-score,[7],0.0007 (inactive)
same,z-score,[8],1.25 (inactive)
same,z-score,[9],-0.353
same,composite z-score,[10],-0.0536
same,composite z-score,[11],-0.108 (inactive)
same,composite z-score,XIP peptide (Xip251-270),0.669
same,z-score,[12],-0.557
same,z-score,[13],-1.11 (inactive)
same,z-score,[14],-0.0275 (inactive)
same,z-score,[15],0.114 (inactive)
CCCCNC(=O)c1ccc(C#C[Si](C)(C)C)c(OC(C)=O)c1,z-score,[1],-0.0319
same,z-score,[2],-1.09 (inactive)
same,z-score,[3],-0.757 (inactive)
same,composite z-score,[4],-1.4 (inactive)
same,z-score,[5],-1.44 (inactive)
same,z-score,[6],0.846 (inactive)
same,z-score,[7],1.17 (inactive)
same,z-score,[8],-0.925 (inactive)
same,z-score,[9],0.0873
same,composite z-score,[10],-0.326
same,composite z-score,[11],-0.0158 (inactive)
same,composite z-score,XIP peptide (Xip251-270),-0.351
same,z-score,[12],-1.27
same,z-score,[13],-4.82 (inactive)
same,z-score,[14],0.0588 (inactive)
same,z-score,[15],0.103 (inactive)
